The record followed here is PubChem BioAssay (Tox21).

Values joined by “and” are separate entries in the source; they are usually repeats but may differ in a detail not shown here. Identical values can stand only once. Results filed as inconclusive are left out. Entries that show only a call come without a potency. Active and inactive are the calls of the source. The call rests on the fitted dose curve; in most records, active means well fitted inhibition curve with a large enough effect in the repeat runs; inconclusive means weak or mixed curves; inactive means no such curve, though single readings can be large or run the other way.
Potency means the concentration at half of the fitted maximal effect.

Sequence of Cytochrome P450 2C9 (Homo sapiens) (P11712 whole entry, looked up): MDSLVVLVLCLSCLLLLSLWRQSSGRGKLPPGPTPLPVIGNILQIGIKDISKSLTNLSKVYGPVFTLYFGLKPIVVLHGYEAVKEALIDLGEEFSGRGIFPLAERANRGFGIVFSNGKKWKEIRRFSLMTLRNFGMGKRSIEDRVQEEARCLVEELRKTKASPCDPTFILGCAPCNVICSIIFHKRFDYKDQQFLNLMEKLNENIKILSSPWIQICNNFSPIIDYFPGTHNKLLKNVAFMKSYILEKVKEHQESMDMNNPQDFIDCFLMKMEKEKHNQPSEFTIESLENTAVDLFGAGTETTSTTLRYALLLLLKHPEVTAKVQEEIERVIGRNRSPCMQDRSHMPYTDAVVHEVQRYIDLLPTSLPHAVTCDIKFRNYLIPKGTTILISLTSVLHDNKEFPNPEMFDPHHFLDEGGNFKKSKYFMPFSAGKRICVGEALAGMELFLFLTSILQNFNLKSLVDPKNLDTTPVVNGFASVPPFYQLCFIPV

The target in the first test is Cytochrome P450 2D6 (Homo sapiens) (UniProt P10635). Description: Cytochrome P450 Family 2 Subfamily D Member 6 (CYP2D6) small molecule antagonists: luciferase reporter qHTS assay (AID 1671196). Further: nearly all actives have a fitted effect of over 50% in size. Particulars: P450-Glo CYP2D6 enzyme assay, luciferin luminescence, 1 h; series mostly up to 115 µM. The method in brief: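 Read-out is luminescence from luciferin formed by CYP2D6 turnover of a proluciferin substrate, recorded as relative luminescence units. Reactions ran 1 h at room temperature after NADPH regeneration solution was added.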
Sequence of Cytochrome P450 2D6 (Homo sapiens) (P10635 whole entry, looked up): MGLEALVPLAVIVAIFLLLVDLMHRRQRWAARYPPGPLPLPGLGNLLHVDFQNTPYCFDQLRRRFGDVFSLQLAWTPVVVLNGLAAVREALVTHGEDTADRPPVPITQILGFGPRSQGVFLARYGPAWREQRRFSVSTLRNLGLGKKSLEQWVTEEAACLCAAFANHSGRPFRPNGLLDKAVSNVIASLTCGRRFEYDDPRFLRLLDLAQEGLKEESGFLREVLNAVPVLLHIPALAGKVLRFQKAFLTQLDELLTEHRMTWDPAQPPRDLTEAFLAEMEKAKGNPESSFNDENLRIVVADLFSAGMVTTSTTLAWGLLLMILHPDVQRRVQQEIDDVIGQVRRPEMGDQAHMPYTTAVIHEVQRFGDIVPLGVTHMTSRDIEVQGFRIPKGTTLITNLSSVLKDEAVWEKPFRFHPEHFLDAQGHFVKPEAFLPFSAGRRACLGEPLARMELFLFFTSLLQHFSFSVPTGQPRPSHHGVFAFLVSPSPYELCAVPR
In general terms: In a reporter assay the amount or activity of a reporter protein is the signal.
For the compound `N#CN`, the Potency entry is “inactive”.
Regarding `CN=CNc1ccc(C)cc1C`, the Potency result was “inactive”.
Consider `C=CCc1cc(OC)c2c(c1)OCO2`, for which the Potency is 23.5 µM (active).
On to `CN(C)CCc1c[nH]c2cccc(OP(=O)(O)O)c12`, for which the Potency entry was “inactive”.
As to `NCCOS(=O)(=O)O`, the Potency result is “inactive”.
With `C[C@H]1CCCC(=O)CCC/C=C/c2cc(O)cc(O)c2C(=O)O1`, the Potency was 54.3 µM (active).
On the same count and under the same terms, the figure for `CC(C)NCC(O)c1ccc([N+](=O)[O-])cc1` (centres undefined) is 27.5 µM (active); for `c1ccc2c(c1)CCNC2` it is 7.28 µM (active).
As for `CC(C)(C)NC[C@H](O)c1ccc(O)cc1Cl`, the Potency is 30.9 µM (active).
As to `OP(O)c1ccccc1`, the Potency entry was “inactive”.

The target of a further test is Cytochrome P450 2C19 (Homo sapiens) (UniProt P33261). Kind of test: Cytochrome P450 Family 2 Subfamily C Member 19 (CYP2C19) small molecule antagonists: luciferase reporter qHTS assay (AID 1671197). Further: nearly all actives have a fitted effect of over 65% in size. Particulars: P450-Glo CYP2C19 enzyme, luciferin luminescence, 1 h; series mostly up to 115 µM. The method in brief: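 Quantitative high-throughput screen of the Tox21 library using CYP2C19 with proluciferin substrate. Reaction: NADPH regeneration, 37C, 1 h, after 10 min compound preincubation at room temperature. Readout: luminescence.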
Sequence of Cytochrome P450 2C19 (Homo sapiens) (P33261 whole entry, looked up): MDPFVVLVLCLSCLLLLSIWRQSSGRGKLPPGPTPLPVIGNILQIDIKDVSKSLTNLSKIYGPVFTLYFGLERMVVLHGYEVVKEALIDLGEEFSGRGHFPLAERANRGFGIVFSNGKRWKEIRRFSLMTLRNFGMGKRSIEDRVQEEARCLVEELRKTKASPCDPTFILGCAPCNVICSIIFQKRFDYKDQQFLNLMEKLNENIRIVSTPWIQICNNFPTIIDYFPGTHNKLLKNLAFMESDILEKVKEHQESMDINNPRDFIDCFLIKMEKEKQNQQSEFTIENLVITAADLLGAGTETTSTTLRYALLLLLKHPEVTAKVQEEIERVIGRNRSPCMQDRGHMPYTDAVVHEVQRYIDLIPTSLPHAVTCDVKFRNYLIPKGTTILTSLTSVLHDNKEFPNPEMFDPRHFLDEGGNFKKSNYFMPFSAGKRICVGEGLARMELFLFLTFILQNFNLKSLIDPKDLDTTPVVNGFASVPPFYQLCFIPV
As for `[O-][Br+2]([O-])O`, the Potency result is “inactive”.
For `CCOP(=S)(OCC)SCCl`, the Potency was 35.6 µM (active).
Turning to `CCC(C)C(C)(COC(N)=O)COC(N)=O` (centres undefined), the Potency result is “inactive”.
Consider `ClC1=C(Cl)C2(Cl)C(CBr)CC1(Cl)C2(Cl)Cl` (centres undefined), for which the Potency result was “inactive”.
For `CCOC1Oc2ccc(OS(C)(=O)=O)cc2C1(C)C` (centres undefined), the Potency was 3.96 µM (active).
For the compound `CC(C)(N)Cc1ccc(Cl)cc1`, the Potency result was “inactive”.
Turning to `CCOC(=O)CC(SP(=S)(OC)OC)C(=O)OCC` (centres undefined), the Potency is 178 nM (active) and 436 nM (active).
Turning to `O=C/C=C/c1ccco1`, the Potency entry is “inactive”.
The same measure, in the same setting: in the case of `COc1cc(CCN)cc(OC)c1OC` it was “inactive”; in that of `CNC(=O)NC(O)C(Cl)(Cl)Cl` (centres undefined), “inactive”.
Consider `O=C(NC(O)C(Cl)(Cl)Cl)NC(O)C(Cl)(Cl)Cl` (centres undefined), for which the Potency entry is “inactive”.
Same read-out and setting: the entry for `O=C(O)CBr` is “inactive”; for `CC(C)[C@]12CC(=O)[C@H](C)[C@H]1C2` it is “inactive”; for `CN(C)C(=O)Oc1cc(OC(=O)N(C)C)cc(C(O)CNC(C)(C)C)c1` (centres undefined) it is “inactive”.
As for `C=C(C)[C@H]1CN[C@H](C(=O)O)[C@H]1CC(=O)O`, the Potency result was “inactive”.
With `CC(C)(O)C(Cl)(Cl)Cl`, the Potency result is “inactive”.
In the case of `Cn1c(CCCC(=O)O)nc2cc(N(CCCl)CCCl)ccc21`, the Potency result is “inactive”.
With `CCN(CCO)CCn1c(Cc2ccccc2)nc2c1c(=O)n(C)c(=O)n2C`, the Potency entry was “inactive”.
For `CC(C)C(C)(N)C#N` (centres undefined), the Potency result is “inactive”.
With `O=P(O)(O)CN(CP(=O)(O)O)CP(=O)(O)O`, the Potency entry is “inactive”.
Same read-out and setting: the entry for `Cc1ccc(Cl)c(O)c1` is “inactive”; for `C/C=C/CC#N` it is “inactive”.
On to `ClCCCCCCCl`, for which the Potency was 39.9 µM (active).
Consider `CCCCCCC(=O)CCCCCC/C=C/C[C@@H](O)[C@H](O)[C@@](N)(CO)C(=O)O`, for which the activity change, negative = inhibition was 14.2% [at 23.6 µM] (inactive).
With `O=C1C2CC=CCC2C(=O)N1SC(Cl)(Cl)Cl` (centres undefined), the Potency was 39.8 µM (active) and 8.79 µM (active).
Regarding `N#CN`, the Potency result was “inactive”.
Still for that read-out and setting: in the case of `CN=CNc1ccc(C)cc1C` it was “inactive”; in that of `C=CCc1cc(OC)c2c(c1)OCO2`, 59 µM (active); in that of `CN(C)CCc1c[nH]c2cccc(OP(=O)(O)O)c12`, “inactive”.
The same measure, in the same setting: the entry for `NCCOS(=O)(=O)O` is “inactive”.
On to `C[C@H]1CCCC(=O)CCC/C=C/c2cc(O)cc(O)c2C(=O)O1`, for which the Potency was 17.2 µM (active) and 29.2 µM (active).
As to `CC(C)NCC(O)c1ccc([N+](=O)[O-])cc1` (centres undefined), the Potency entry was “inactive”.
On the same count and under the same terms, the figure for `c1ccc2c(c1)CCNC2` is 57.9 µM (active); for `CC(C)(C)NC[C@H](O)c1ccc(O)cc1Cl` it is “inactive”.
In the case of `OP(O)c1ccccc1`, the Potency result was “inactive”.

The next test concerns the target Cytochrome P450 2C9 (Homo sapiens) (UniProt P11712). Kind of test: Cytochrome P450 Family 2 Subfamily C Member 9 (CYP2C9) small molecule antagonists: luciferase reporter qHTS assay (AID 1671198). Further: nearly all actives have a fitted effect of over 50% in size. Particulars: P450-Glo CYP2C9 enzyme assay, luciferin luminescence; series mostly up to 115 µM. In outline: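 CYP2C9 activity was measured with a P450-Glo proluciferin substrate. Enzyme–substrate mix was held with compound for 10 min at room temperature, then NADPH regeneration solution was added for 1 h at 37C. Luciferin product was read as luminescence.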
For `[O-][Br+2]([O-])O`, the Potency entry was “inactive”.
For `CCOP(=S)(OCC)SCCl`, the Potency is 14.2 µM (active).
Still for that read-out and setting: in the case of `CCC(C)C(C)(COC(N)=O)COC(N)=O` (centres undefined) it was “inactive”; in that of `ClC1=C(Cl)C2(Cl)C(CBr)CC1(Cl)C2(Cl)Cl` (centres undefined), “inactive”; in that of `CCOC1Oc2ccc(OS(C)(=O)=O)cc2C1(C)C` (centres undefined), 22.3 µM (active).
As for `CC(C)(N)Cc1ccc(Cl)cc1`, the Potency entry was “inactive”.
Same read-out and setting: the figure for `CCOC(=O)CC(SP(=S)(OC)OC)C(=O)OCC` (centres undefined) is 1.19 µM (active) and 1.38 µM (active).
With `O=C/C=C/c1ccco1`, the Potency entry was “inactive”.
On to `COc1cc(CCN)cc(OC)c1OC`, for which the Potency entry is “inactive”.
With `CNC(=O)NC(O)C(Cl)(Cl)Cl` (centres undefined), the Potency entry is “inactive”.
For the compound `O=C(NC(O)C(Cl)(Cl)Cl)NC(O)C(Cl)(Cl)Cl` (centres undefined), the Potency result is “inactive”.
Turning to `O=C(O)CBr`, the Potency result was “inactive”.
As to `CC(C)[C@]12CC(=O)[C@H](C)[C@H]1C2`, the Potency result was “inactive”.
The same measure, in the same setting: the entry for `CN(C)C(=O)Oc1cc(OC(=O)N(C)C)cc(C(O)CNC(C)(C)C)c1` (centres undefined) is “inactive”; for `C=C(C)[C@H]1CN[C@H](C(=O)O)[C@H]1CC(=O)O` it is “inactive”; for `CC(C)(O)C(Cl)(Cl)Cl` it is “inactive”.
Take `Cn1c(CCCC(=O)O)nc2cc(N(CCCl)CCCl)ccc21`: the Potency result is “inactive”.
Consider `CCN(CCO)CCn1c(Cc2ccccc2)nc2c1c(=O)n(C)c(=O)n2C`, for which the Potency entry is “inactive”.
Regarding `CC(C)C(C)(N)C#N` (centres undefined), the Potency result is “inactive”.
For the compound `O=P(O)(O)CN(CP(=O)(O)O)CP(=O)(O)O`, the Potency result is “inactive”.
As to `Cc1ccc(Cl)c(O)c1`, the Potency entry is “inactive”.
On to `C/C=C/CC#N`, for which the Potency result was “inactive”.
For `ClCCCCCCCl`, the Potency entry is “inactive”.
With `CCCCCCC(=O)CCCCCC/C=C/C[C@@H](O)[C@H](O)[C@@](N)(CO)C(=O)O`, the activity change, negative = inhibition was 9.38% [at 23.6 µM] (inactive).
For `O=C1C2CC=CCC2C(=O)N1SC(Cl)(Cl)Cl` (centres undefined), the Potency was 31.6 µM (active) and 4.94 µM (active).
With `N#CN`, the Potency entry is “inactive”.
For `CN=CNc1ccc(C)cc1C`, the Potency entry is “inactive”.
For `C=CCc1cc(OC)c2c(c1)OCO2`, the Potency is 37.2 µM (active).
For `CN(C)CCc1c[nH]c2cccc(OP(=O)(O)O)c12`, the Potency entry is “inactive”.
For the compound `NCCOS(=O)(=O)O`, the Potency result was “inactive”.
In the case of `C[C@H]1CCCC(=O)CCC/C=C/c2cc(O)cc(O)c2C(=O)O1`, the Potency was 4.84 µM (active) and 7.34 µM (active).
For the compound `CC(C)NCC(O)c1ccc([N+](=O)[O-])cc1` (centres undefined), the Potency result is “inactive”.
Regarding `CC(C)(C)NC[C@H](O)c1ccc(O)cc1Cl`, the Potency result is “inactive”.
`OP(O)c1ccccc1`: the Potency result is “inactive”.
